This test has as its system HL-1. In words: cardiomyocyte survival under oxidative or metabolic stress – cell-based, panel, H9c2 and HL-1, ATP luminescence, set 2, SAR follow-up (AID 651871).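 Also: cells exposed to stressor for 2 h before ATP readout; reference of the scale not given here.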 Particulars: H9c2/HL-1 cardiomyocytes, 2-deoxyglucose stress, with 2-deoxyglucose, run 6, at 79 µM (top of the series).
In the case of `CCOC(=O)c1cccc(NC(=O)CNC(=O)c2cc(-c3cc(OC)c(OC)c(OC)c3)nc3ccccc23)c1`, the activity (protection/inhibition) was determined as 74.8%. In the case of `COc1ccc2nc(-c3cc(OC)c(OC)c(OC)c3)cc(C(=O)NCC(=O)Nc3ccc(C(C)=O)cc3)c2c1` it was 61.1%. With `COc1ccc2c(c1OC)C(=O)N1c3ccccc3C(=O)N(Cc3cccc(Cl)c3Cl)C21` (stereo not drawn), the activity (protection/inhibition) was -11.4%.
